Compounds with a hit are over-represented: about 6.9% of the library has one in this group of screens.
BAZ2B block: BAZ2B (human) inhibition; Q9UIF8; AlphaScreen BAZ2B-H3K14Ac peptide displacement; Potency, µM (series often up to 114 µM), for the others: at the top dose activity change, negative = inhibition, usual class: inhibitors; actives 4.4% (n = 360,000); AID 504333; further: on the % scale 0 is the no-effect control and ±100 the full control effect; nearly all actives have a fitted effect of over 60% in size
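AlphaScreen displacement: compounds (up to 110uM) incubated 30 min at room temperature with a preformed 50 nM BAZ2B/50 nM biotinylated H3K14Ac peptide complex in PBS pH 7.4 with Tween-20. Donor and acceptor beads at 10 ug/mL final added, 20 min light-protected before reading.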
L3MBTL1 inh: L3MBTL1 (human) inhibition; Potency, µM (doses to about 57.1 µM), inactives show at the highest dose activity, negative = inhibition, usual class: inhibitors; AlphaScreen L3MBTL1–H3K9me1 peptide binding; actives 0.66% (n = 230,000); Q9Y468; further: on the % scale 0 is the no-effect control and ±100 the full control effect; nearly all actives have a fitted effect of over 60% in size
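L3MBTL1 (50 nM) pre-complexed 30 min with biotinylated H3(1-15)K9me1 peptide (75 nM), then compounds added for 30 min at room temperature; AlphaScreen streptavidin donor/nickel chelate acceptor beads (10 ug/mL final) read after 30 min dark incubation.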
VDR inh: inhibitors of human vitamin D receptor; VDR-SRC2-3 peptide fluorescence polarization, 2 h; P11473; Potency, µM, inactives show max response, negative = inhibition, actives largely listed as inhibitors; actives 0.93% (n = 400,000); further: on the % scale 0 is the no-effect control and ±100 the full control effect
Target sequence (P11473 whole entry, looked up): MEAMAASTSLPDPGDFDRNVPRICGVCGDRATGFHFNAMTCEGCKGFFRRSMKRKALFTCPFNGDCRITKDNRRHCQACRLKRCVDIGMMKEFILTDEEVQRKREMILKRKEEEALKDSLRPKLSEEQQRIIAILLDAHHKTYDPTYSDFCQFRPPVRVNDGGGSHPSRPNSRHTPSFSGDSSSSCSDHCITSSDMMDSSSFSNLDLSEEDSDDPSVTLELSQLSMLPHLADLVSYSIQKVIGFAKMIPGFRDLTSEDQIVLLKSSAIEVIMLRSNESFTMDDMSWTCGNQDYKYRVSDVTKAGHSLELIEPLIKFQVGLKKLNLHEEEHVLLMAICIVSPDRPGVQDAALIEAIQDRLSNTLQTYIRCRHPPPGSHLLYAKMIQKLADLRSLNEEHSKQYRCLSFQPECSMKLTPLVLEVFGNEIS
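After 23 nl compound addition and a short centrifugation, plates sat for 2 hours at ambient temperature; polarization of fluorescence then indicated loss of VDR binding to peptide SRC2-3.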
JMJD2A Tudor inh: blocks the human JMJD2A Tudor domain | O75164 | AlphaScreen JMJD2A-Tudor / H3K4me3 peptide binding | Potency, µM (top dose mostly 114 µM), inactives show top-dose activity change, negative = inhibition, actives largely listed as inhibitors | actives 4.4% (n = 390,000) | AID 504339; further: on the % scale 0 is the no-effect control and ±100 the full control effect; nearly all actives have a fitted effect of over 50% in size
PLK1 PBD inh: blocks phosphopeptide binding to human PLK1 polo-box domain; actives 2.8% (n = 360,000); Plk1 PBD binding of FITC phosphopeptide, fluorescence polarization; Potency, µM, for inactives: max response, negative = inhibition, actives largely listed as inhibitors; AID 720504; further: series mostly up to about 57 µM; on the % scale 0 is the no-effect control and ±100 the full control effect; nearly all actives have a fitted effect of over 65% in size
HP1b binding inh: inhibitors of HP1-beta chromodomain binding to methylated histone tails. AlphaScreen HP1-beta / biotin-H3K9me3 peptide binding. Potency, µM (titrated, usually from 114 µM), for the others: top-dose activity change, negative = inhibition, most hits filed as inhibitors. actives 0.56% (n = 390,000); further: nearly all actives have a fitted effect of over 70% in size
Target sequence (P83916 whole entry, looked up): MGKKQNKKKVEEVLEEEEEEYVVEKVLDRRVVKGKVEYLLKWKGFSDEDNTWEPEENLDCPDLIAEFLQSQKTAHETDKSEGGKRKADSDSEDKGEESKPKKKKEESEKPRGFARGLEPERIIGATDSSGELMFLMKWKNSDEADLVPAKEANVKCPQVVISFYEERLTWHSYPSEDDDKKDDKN
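HP1-beta protein (50 nM final) preincubated 30 min at room temperature with biotinylated H3(1-18)K9me3 peptide (50 nM) in PBS pH 7.4, 0.01% Tween-20, then compound added for 30 min. AlphaScreen streptavidin donor/nickel chelate acceptor beads (10 ug/mL final), 30 min dark, luminescence read.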
An asterisk follows results filed as active; [ ] = another dose, or the depositor's remark. The call rests on the fitted dose curve; in most records, active means well fitted curve in the direction sought with a large enough effect; inconclusive means small, poorly fitted or top-dose-only effect, or another doubt; inactive means no such curve, though single readings can be large; an effect the other way counts as inactive or inconclusive. Potency means the concentration at half of the fitted maximal effect.

Screening COc1cccc(CN2CCC(C(=O)N3CCN(c4ccccc4F)CC3)CC2)c1OC returned BAZ2B block inconclusive, L3MBTL1 inh 11%, VDR inh 1%, JMJD2A Tudor inh 3.5µM*, PLK1 PBD inh -1% and HP1b binding inh inconclusive.
`Oc1ccc(CN2CCCCC2)c2cccnc12` gave BAZ2B block 3.2µM*, L3MBTL1 inh inconclusive, VDR inh -7%, JMJD2A Tudor inh 8.9µM*, PLK1 PBD inh -12% and HP1b binding inh 1%.
For Cc1[nH]n(-c2ccccc2)c(=O)c1C(C[N+](=O)[O-])c1ccc(Cl)cc1 (stereo not drawn) the results were BAZ2B block inconclusive, L3MBTL1 inh -11%, VDR inh inconclusive, JMJD2A Tudor inh inconclusive, PLK1 PBD inh 12µM* and HP1b binding inh 7%.
Screening CCn1c(Sc2ccc([N+](=O)[O-])cn2)nnc1-c1ccco1 returned BAZ2B block 2%, L3MBTL1 inh 8%, VDR inh -1%, JMJD2A Tudor inh 25µM*, PLK1 PBD inh -28% and HP1b binding inh 36%.
`NC(=O)C1CCN(C(=O)C2CCN(S(=O)(=O)c3ccccc3)CC2)CC1` gave BAZ2B block -5%, VDR inh -3%, JMJD2A Tudor inh -5%, PLK1 PBD inh -9% and HP1b binding inh 34%.
Cc1cc2nc3c(=O)[nH]c(=O)[nH]c3nc2c([N+](=O)[O-])c1N was read as BAZ2B block 50µM*, L3MBTL1 inh inconclusive, VDR inh -24%, JMJD2A Tudor inh 45µM*, PLK1 PBD inh 13µM* and HP1b binding inh inconclusive.
Screening CC(C)CNC(=O)C1CCN(CC2CCCCC2)CC1 returned BAZ2B block -4%[57.1 µM], L3MBTL1 inh -1%, VDR inh 10%, JMJD2A Tudor inh 79µM*, PLK1 PBD inh 4% and HP1b binding inh -29%.
Cn1ccc(-c2ccccc2)n1 was read as BAZ2B block 1%, L3MBTL1 inh -7%, VDR inh 13%, JMJD2A Tudor inh -5%, PLK1 PBD inh -3% and HP1b binding inh 38%.
CC(=O)C1=C(c2ccc(Cl)c(Cl)c2)N(C(C)=O)n2c(C)nnc2S1 was read as BAZ2B block 1%, VDR inh -7%, JMJD2A Tudor inh -7% and HP1b binding inh 7%.
Screening O=c1c(C/C=C/c2ccccc2)c(O)nc2n1CCCS2 returned BAZ2B block 1%, L3MBTL1 inh 3%, VDR inh -8%, JMJD2A Tudor inh -23%, PLK1 PBD inh -18% and HP1b binding inh 13%.
Screening N#Cc1c(SCC(=O)Nc2cccc(C(F)(F)F)c2)sc2c(O)cc(=O)[nH]c12 returned BAZ2B block inconclusive, VDR inh inconclusive, JMJD2A Tudor inh -29%, PLK1 PBD inh 13µM* and HP1b binding inh -7%.
Screening COC(=O)c1ccc(NC(=O)c2ccc3c(c2)NC(=O)C2CCCN32)cc1 (stereo not drawn) returned BAZ2B block 50µM* and L3MBTL1 inh inconclusive.
For CCN(C(=O)CN1C(=O)COc2ccc(S(=O)(=O)N3CCCCCC3)cc21)c1cccc(C)c1 the results were BAZ2B block -32%, VDR inh inconclusive, JMJD2A Tudor inh inconclusive, PLK1 PBD inh 24µM* and HP1b binding inh -14%.
CCOC(=O)/C(C#N)=C/c1ccc(OC)c(OC)c1 was read as BAZ2B block 7%, VDR inh -3%, JMJD2A Tudor inh -6%, PLK1 PBD inh -5% and HP1b binding inh 28%.
For CN(C[C@H](Cc1ccccc1)N(C[C@H](Cc1cccc2ccccc12)N(CCc1ccccc1)N=O)N=O)N=O the results were BAZ2B block 71µM*, VDR inh -10%, JMJD2A Tudor inh inconclusive, PLK1 PBD inh -6% and HP1b binding inh 7%.
Screening CN(C)CCNc1nc2sc3c(c2c(=O)n1Cc1ccccc1)CCCCC3 returned BAZ2B block 35µM*, VDR inh -3%, JMJD2A Tudor inh 50µM*, PLK1 PBD inh -10% and HP1b binding inh -38%.
`O=C1NC(=S)SC1=Cc1ccccc1C(=O)O` gave PLK1 PBD inh -17%.
N=C1SCC(=O)N1c1ccccc1Cl was read as BAZ2B block 3%, VDR inh -16%, JMJD2A Tudor inh -14%, PLK1 PBD inh -16% and HP1b binding inh 29%.
Screening COc1cccc(Cn2cnc3c2c(=O)n(C)c(=O)n3C)c1 returned BAZ2B block -2%, VDR inh -8%, JMJD2A Tudor inh -7% and HP1b binding inh 59%.
For CCc1ccc(CN(C)C(=O)c2cc(COc3c(F)cccc3F)on2)cc1 the results were BAZ2B block 64%, L3MBTL1 inh 60%, VDR inh -27%, JMJD2A Tudor inh inconclusive, PLK1 PBD inh 19µM* and HP1b binding inh 123%.
Screening CS(=O)(=O)N1CCN(c2ccc(C(=O)NC34CC5CC(CC(C5)C3)C4)cc2[N+](=O)[O-])CC1 returned BAZ2B block -39%, L3MBTL1 inh -1%, VDR inh -13%, JMJD2A Tudor inh inconclusive, PLK1 PBD inh 27µM* and HP1b binding inh inconclusive.
For O=S(=O)(c1ccc(Cl)cc1)N1CCN(Cc2cccnc2)CC1 the results were BAZ2B block 4%, VDR inh 16%, JMJD2A Tudor inh -10%, PLK1 PBD inh -13% and HP1b binding inh 28%.
For CN(CCCOc1ccccc1F)Cc1ccccc1 the results were BAZ2B block 56µM*, L3MBTL1 inh inconclusive, VDR inh -26%, JMJD2A Tudor inh 20µM*, PLK1 PBD inh -3% and HP1b binding inh inconclusive.
For O=c1c(-c2ccccc2)c(O)nc(SCCN2CCOCC2)n1-c1ccccc1 the results were BAZ2B block 5%, L3MBTL1 inh 1%, VDR inh -1%, JMJD2A Tudor inh -12%, PLK1 PBD inh -1% and HP1b binding inh 49%.
Screening COC(=O)c1ccccc1NC(=O)c1sc(N)nc1C returned BAZ2B block -2%, L3MBTL1 inh -4%, VDR inh 7%, JMJD2A Tudor inh 0%, PLK1 PBD inh 1% and HP1b binding inh 13%.
Screening Cc1cc(C(=O)COC(=O)c2ccc(O)cc2O)c(C)n1-c1ccccc1 returned BAZ2B block inconclusive, L3MBTL1 inh -2%, VDR inh -1%, JMJD2A Tudor inh inconclusive, PLK1 PBD inh 5% and HP1b binding inh -36%.
`Cc1c(-c2ccccc2)n(-c2ccc(Cl)cc2)c2nc3c(c(=O)n(C)c(=O)n3C)n12` gave BAZ2B block 2%, VDR inh 11%, JMJD2A Tudor inh 4% and HP1b binding inh 53%.
Screening COc1ccc(C)cc1NC(=O)CSc1ncc2c(n1)-c1ccc(Cl)cc1N(Cc1ccccc1)S2(=O)=O returned BAZ2B block 50µM*, VDR inh -12%, JMJD2A Tudor inh -33% and HP1b binding inh -21%.

Compound activity (PubChem BioAssay)
